Several values for one entry are separate records, joined by “and”; a condition that tells them apart may be missing. Equal entries are not always repeated. About 12,000 (3.5%) of roughly 340,000 compounds were called active. Roughly 18% stayed inconclusive and do not appear here. Calls follow the shape of the dose curve; as a rule, active = well fitted inhibition curve with a large enough effect; inconclusive = small, poorly fitted or top-dose-only effect, or another doubt; inactive = no such curve, though single readings can be large or run the other way. The list comes from a sample in which actives are over-represented; it also holds similar structures and randomly drawn compounds. A structure can be active in one record and inactive in another.
Experiment: qHTS Assay for Inhibitors of Hepatitis C Virus (HCV)
Settings: Huh7.5.1 HCVcc-Cre infection, luciferase reporter, 44 h; series mostly up to 41.8 µM; activity change, negative = inhibition: at the top concentration
Description: Hepatitis C virus (HCV) infects about 200 million people in the world. Many infected people progress to chronic liver disease including cirrhosis with a risk of developing liver cancer. To date, there is no effective vaccine for hepatitis C. Current therapy based on interferon is only effective in about half of the patients and is associated with significant adverse effects. The fraction of people with HCV who can complete a successful treatment is estimated to be no more than 10 percent. Recent development of direct-acting antivirals against HCV, such as protease and polymerase inhibitors, is promising but still requires combination with peginterferon and ribavirin for maximal efficacy. In addition, these agents are associated with high rate of resistance and many have significant side effects. Due to the lack of a culture system for infectious HCV, the search for new HCV drugs has been greatly hampered. […] High-throughput screening (HTS) with an infectious HCV system would cover the complete spectrum of potentially druggable targets in all stages of HCV lifecycle, and would have more biological relevance than other cell-based assays. Moreover, targeting several key processes in the viral life cycle may not only increase antiviral efficacy; more importantly, it may also reduce the capacity of the virus to develop resistance to the compound. The goal of this project is to identify novel HCV inhibitors as new therapies for hepatitis C, using a highly sensitive and specific assay platform which is based on a HCV infectious cell culture system established in the laboratory and adapted for high-throughput HCV drug screen. NIH Chemical Genomics Center [NCGC] NIH Molecular Libraries Probe Centers Network [MLPCN] MLPCN Grant: MH095511 Assay Submitter (PI): Jake Liang, NIDDK
The assay will start with plating 1,000 cells/well in 3 µL volume and culture for 4 h. Then 23 nL of compounds from the library collection will be added to each well, followed by adding 2.5 µL of HCVcc-Cre virus (~ 0.5 moi) and further cultured for 44 h before the luciferase assay. A volume of 4.5 µL luciferase substrates will be added to each well and the plates will be incubated at room temperature for 15 min. and then read for 15 sec. for the luciferase activity
% is scaled to controls: 0 for no effect and ±100 for the full control effect.

SMILES | activity change, negative = inhibition | Potency
CC(NC(=O)c1ccccc1)C(=O)Nc1ccccc1 (stereo not given) | 22.1% (inactive) | 
C=CCOC(=O)N1CCC2CC1c1cc(-c3ccc(OC)cc3)ccc12 (stereo not given) | 2.52% [at 8.37 µM] (inactive) | 
Cc1ccc(-c2csc(C(C#N)=C(O)CN3CCN(C(=O)c4ccco4)CC3)n2)cc1 | 6.31% (inactive) | 
COc1cccc(-c2nc(CS(=O)CC(=O)NCc3ccc(F)cc3)c(C)o2)c1 (stereo not given) | -6.07% (inactive) | 
Cc1cccc(NC(=S)N2CCC(C(=O)c3ccc(F)cc3)CC2)c1 | 1.19% (inactive) | 
Cc1cccc(NC(=O)Nc2nnc(-c3ccccc3)o2)c1 | -2.53% (inactive) | 
O=C(N/N=C/c1c(Cl)[nH]c2ccccc12)c1sc2ccccc2c1Cl |  | 10 µM (active)
O=C(Nc1ccccc1-c1ccccc1)c1cccs1 | -24.9% (inactive) | 
CN1CCN(c2nc(Nc3ccc(O)cc3)nc3ccccc23)CC1 | -19.8% (inactive) | 
C/C(=N\NC(=O)Cc1ccc(Br)cc1)c1cccnc1 | 11% (inactive) | 
c1ccc(CSCCc2ccncc2)cc1 | -1.66% (inactive) | 
CC(OC(=O)CNC(=O)c1ccc(Cl)c([N+](=O)[O-])c1)C(=O)NCc1ccco1 (stereo not given) | -1.08% [at 8.37 µM] (inactive) | 
Cc1cccc(C)c1NC(=O)COC(=O)c1c(C)nn(-c2ccccc2)c1C | -29.5% (inactive) | 
CC(C)N(C(=O)CN1CCN(S(=O)(=O)c2ccc(Br)s2)CC1)C(C)C | 8.62% (inactive) | 
O=C(NCc1ccccc1)c1cccc(NC(=O)C2CCCCC2)c1 | -17.2% [at 8.37 µM] (inactive) | 
CC(C)(C)OC(=O)C[C@@H]1C/C=C\C[C@@H](CC(=O)N(CCO)Cc2ccccc2)C(=O)N[C@H](Cc2ccccc2)COC1=O | 14.1% (inactive) | 
Cc1noc(C)c1NC(=O)Nc1cccc2c1O[C@H](CN(C)C(=O)Nc1ccccc1)[C@@H](C)CN([C@H](C)CO)C2=O | 25.4% (inactive) | 
Cn1nnnc1SCC(=O)Nc1cccc(S(=O)(=O)N2CCCCC2)c1 | 8.59% (inactive) | 
Cc1nn(-c2ccccc2)c(C)c1C(=O)OCC(=O)NC(=O)NC1CCCCC1 | -6.4% (inactive) | 
COc1ccccc1CCC(=O)NNC(=O)c1ccncc1 | 0.729% (inactive) | 
Cc1ccc(C)c(NC(=O)C2Cc3ccccc3CN2C(=O)OCc2ccccc2)c1 (stereo not given) |  | 10 µM (active)
N#CCCN(C(=O)COC(=O)c1ccc(S(=O)(=O)N2CCCCCC2)cc1)c1ccccc1 | -2.62% (inactive) | 
Cc1ccc(OCCNC(=O)CNC(=O)c2ccc(C)c(C)c2)cc1 | 5.27% (inactive) | 

SMILES | activity change, negative = inhibition | Potency
CN(C(=O)c1cccc(NC(=O)Cc2cccc(NC(=O)C3CCCN(C(=O)C4CC4)C3)c2)c1)C1CCC1 (stereo not given) | -22.6% [at 8.37 µM] (inactive) | 
Cn1c(SCC(=O)N2CCCc3ccccc32)nc2ccccc2c1=O |  | 12.6 µM (active)
CCCCN(CC)CCCNC(=O)CS(=O)(=O)Cc1nc(-c2cccc(OC)c2)oc1C |  | inactive and 20 µM (active)
CCCCC[C@@H]1C=C(C(=O)O)[C@H](c2ccc(C#N)cc2)N1S(=O)(=O)c1ccc(C)cc1 | -5.15% (inactive) | 
CNc1nc(=O)n(C2CCCO2)cc1C (stereo not given) | 29.5% (inactive) | 
Cc1ccc(NC(=O)c2ccccn2)cc1S(=O)(=O)N1CCOCC1 | -0.0506% (inactive) | 
COc1ccc(C)cc1NC(=O)CSc1nc(SC)ns1 |  | 11.2 µM (active)
Brc1ccc(CN2CC[C@H]3C=CCc4cccc(c43)C2)cc1 | -12.9% (inactive) | 
COc1cccc(NC(=O)CN(C)C(=O)CSC(=S)N2CCCC2)c1 | 7.26% [at 8.37 µM] (inactive) | 
CC(C)N(C(=O)CSc1nnc(NC2CC2)s1)c1ccccc1 | 10.8% (inactive) | 
Cc1cccc(C)c1OCC(O)CN1CCCCC1 (stereo not given) | -1.28% (inactive) | 
COc1cc(OC)c(C(=O)NNC(=O)c2ccccc2-n2cccc2)cc1OC | -22% (inactive) | 
COc1ccc(S(=O)(=O)NCCCCOc2ccc(Cl)cc2)cc1 |  | 25.1 µM (active)
CCOc1ccc(C(=O)Nc2ccc(S(=O)(=O)Nc3cc(C)on3)cc2)cc1 |  | 1.12 µM (active)
COc1ccc(-c2oc3ncnc(NCCCO)c3c2-c2ccc(OC)cc2)cc1 |  | 12.6 µM (active)
CN(c1ccc(C(=O)N2CCc3ccccc3C2)cc1)S(C)(=O)=O | -3.55% (inactive) | 
O=C1c2ccccc2C(=O)C1c1ccccc1F | -1.17% (inactive) | 
COc1ccc(-c2nc3c(s2)CCc2onc(-c4ccc(Br)cc4)c2-3)cc1 | 6.47% (inactive) | 
O=C(CCN1C(=O)c2ccccc2C1=O)NCCCn1ccnc1 | 21.1% (inactive) | 
COc1cc2c(-c3ccc4c(c3)OCO4)c(-c3ccsc3)oc(=O)c2cc1OC | -6.43% [at 8.37 µM] (inactive) | 
Cc1ccc(C(=O)CCC(=O)N(C)CC(=O)Nc2c(Cl)cccc2Cl)cc1 | -24.2% (inactive) | 
CCOc1cc(/C=N/Nc2cc(C)nc3ccc(C)cc23)ccc1O |  | 10 µM (active)
Cc1cc(NC(=O)COC(=O)/C=C/c2ccc(C)o2)no1 | 0.593% (inactive) | 

SMILES | activity change, negative = inhibition | Potency
COC(=O)c1nc(NC(=O)c2ccc(C(C)(C)C)cc2)n[nH]1 | 17.8% (inactive) | 
COC1=CC(=O)OC(c2ccc(OC)cc2)C1 (stereo not given) | 1.66% (inactive) | 
Cc1cccc(NC(=O)c2ccc3c(=O)n(CC4CCCO4)c(=S)[nH]c3c2)c1 (stereo not given) |  | 11.2 µM (active)
NC(=O)c1ccc(NC(=O)COC(=O)c2ccc([N+](=O)[O-])cc2)cc1 | 11.3% (inactive) | 
C/C(=N\NC(=O)c1ccccc1F)c1ccccn1 |  | 11.2 µM (active)
COc1ccc(Nc2cc(Cl)ccc2C(=O)O)cn1 | 7.73% (inactive) | 
Cc1c(NC(=O)C(C)Oc2cccc(Cl)c2)c(=O)n(-c2ccccc2)n1C (stereo not given) | 7.65% (inactive) | 
CNCC[C@H](Oc1ccc(C(F)(F)F)cc1)c1ccccc1 |  | 3.98 µM (active)
O=C(CCCCCn1c(=S)[nH]c2cc3c(cc2c1=O)OCO3)N1CCN(c2ccc(F)cc2)CC1 | -11.6% (inactive) | 
Oc1ccc(Br)cc1C=Nc1ccc2[nH]ncc2c1 | 12.4% (inactive) | 
CCn1nc(C(=O)NNS(=O)(=O)c2cc(/C=C/C(=O)O)cc(OC)c2OC)c2ccccc2c1=O | -16.4% (inactive) | 
OCC(O)C1OCOC(C(O)CO)C1O (stereo not given) | 9.97% (inactive) | 
CC(C)CN(C(=O)CSc1ncnc2sccc12)C1CCS(=O)(=O)C1 (stereo not given) | 8.24% (inactive) | 
Cn1cccc1C(=O)Nc1nccs1 | -12.1% (inactive) | 
O=C1CC2(CCCC2)C(=O)N1CN1CCN(S(=O)(=O)c2ccc(F)cc2F)CC1 | -2.52% (inactive) | 
CCOc1cc(NC(=S)NCc2ccco2)c(OCC)cc1NC(=O)c1ccco1 |  | 2.82 µM (active)
COc1ccc(-c2cnc(SCCNC(=O)c3ccc4c(c3)OCO4)[nH]2)cc1 | 14.4% [at 8.37 µM] (inactive) | 
Cc1csc(NC(=S)Nc2cccc(Cl)c2)n1 |  | 12.6 µM (active)
COc1cccc(CC(=NO)c2cccc(OC)c2)c1 | 0.648% (inactive) | 
CC(C)(C)c1nnc2sc(SCC(O)=C(C#N)c3nc4ccccc4[nH]3)nn2c1=O | -8.95% (inactive) | 
O=C(NC(=O)c1ccccc1)NC(=O)c1ccccc1 | 10.5% (inactive) | 
O=C(NCC1CCCO1)c1cc2c(s1)CCCC2 (stereo not given) | -18.7% (inactive) | 
Cc1ccc(S(=O)(=O)N2[C@@H](c3cccc(Cl)c3)C(C(=O)O)=CC[C@H]2c2ccc(Cl)c(Cl)c2)cc1 | 22.6% (inactive) | 

SMILES | activity change, negative = inhibition | Potency
COc1ccc(Cl)cc1NS(=O)(=O)c1cccc(C(=O)NC2CCC(O)CC2)c1 (stereo not given) | 10% (inactive) | 
O=C(N/N=C/c1sc(N2CCCCC2)nc1-c1cccs1)c1cccnc1 |  | 11.2 µM (active)
Cn1c(=O)n(C)c2cc(S(=O)(=O)N3CCCc4ccccc43)ccc21 | -14.2% (inactive) | 
CCN1C(=O)[C@@H]2[C@@H](c3ccc(-c4ccc(OC)cc4)c(OC)c3)N3CCC[C@@]3(C(=O)OC)[C@@H]2C1=O | -15.4% (inactive) | 
COc1ccc(S(=O)(=O)N2CCN(CC(=O)NCC3(N4CCOCC4)CCCCC3)CC2)cc1 | 17.9% (inactive) | 
CCCn1c(=N)n(CC(=O)c2ccc(Cl)c(Cl)c2)c2ccccc21 |  | 10 µM (active)
CCCOc1ccc(C(=O)C(CCC(CNCC)C(=O)c2ccc(OCCC)cc2)CNCC)cc1 (stereo not given) |  | 5.01 µM (active)
CCOc1ccc(C(=O)NC2CCN(C(=O)Nc3ccccc3OC)CC2)cc1 | 0.244% (inactive) | 
CCN(CC(=O)Nc1cc(Cl)ccc1C)C(=O)CSCc1ccccc1 | 5.2% (inactive) | 
COc1ccc(C(=O)COC(=O)C(O)c2ccccc2)c(OC)c1 (stereo not given) | 3.53% (inactive) | 
Cc1ccc(/C=C/C(=O)OCC(=O)Nc2cccnc2Cl)cc1 | -7.92% (inactive) | 
CN1CCC(N(C)S(=O)(=O)c2ccc(NC(=O)c3cccc(C#N)c3)cc2)CC1 | -4.18% (inactive) | 
O=C(Nn1c(-c2ccccc2)nc2ccccc2c1=O)c1ccc([N+](=O)[O-])cc1 | 0.828% (inactive) | 
C=CCNC(=O)/C(=C\c1cccc([N+](=O)[O-])c1)NC(=O)c1ccccc1 | -1.28% (inactive) | 
CC(=O)c1ccc(S(=O)(=O)N2CCN(c3nc4c(C)c(C)ccc4cc3C#N)CC2)cc1 |  | 10 µM (active)
Cn1cc(C2OC(=O)c3ccccc32)c2ccccc21 (stereo not given) | -11.7% (inactive) | 
CCn1c(SCC(=O)NCC2CCCO2)nc2ccccc21 (stereo not given) | 5.12% (inactive) | 
COc1ccc(NC(=O)CN(C)C(=O)/C=C/c2cn(Cc3ccccc3)nc2-c2cccnc2)cc1 | 3.26% (inactive) | 
Nc1ncnc2c1ncn2[C@@H]1O[C@H](CNS(=O)(=O)c2ccc(-c3ccno3)s2)[C@@H](O)[C@H]1O | 2.29% (inactive) | 
CC(C)(C)OC(=O)C[C@@H]1C/C=C\C[C@@H](CC(=O)N[C@@H](CO)Cc2ccccc2)C(=O)N2CCC[C@H]2COC1=O | 14% (inactive) | 
O=C(CSc1nc2ccccc2c(=O)n1CCCO)N1CCc2ccccc21 | -6.38% (inactive) | 

From PubChem BioAssay AID651820 (National Center for Advancing Translational Sciences (NCATS), 2012)
